From ChEMBL document CHEMBL1157539, “Thousands of chemical starting points for antimalarial lead identification” (Nature, 2010)

What was measured:
Assay type in all cases: functional
Plasmodium falciparum [1] = assay: GSK_TCMDC: Inhibition of Plasmodium falciparum 3D7 in whole red blood cells, using parasite LDH activity as an index of growth. Test compounds present at 2uM
Plasmodium falciparum [2] = assay: GSK_TCMDC: Inhibition of Plasmodium falciparum Dd2 in whole red blood cells, using parasite LDH activity as an index of growth. Test compounds present at 2uM
HepG2 = assay: GSK_TCMDC: Percent inhibition of human HepG2 cell line. Test compounds present at 10uM.

CCCN(CCC)CCOc1ccc(C(O)(C#CC(O)(c2ccc(OCCN(CCC)CCC)cc2)c2cccc(Cl)c2)c2cccc(Cl)c2)cc1 (stereo not given)
Inhibition (Plasmodium falciparum [1]): 100%
Inhibition (Plasmodium falciparum [2]): 98%
Inhibition (HepG2): 100%

COc1ccc(C2CC(=O)C3=C(C2)NC(C)=C(C(=O)OC2CCCC2)C3c2cccc(O)c2)cc1 (stereo not given)
Inhibition (Plasmodium falciparum [1]): 88%
Inhibition (Plasmodium falciparum [2]): 83%
Inhibition (HepG2): 0%

COc1cccc(NC(=O)Nc2ccc(Nc3nc(C)cc(N(C)C)n3)cc2)c1
Inhibition (Plasmodium falciparum [1]): 100%
Inhibition (Plasmodium falciparum [2]): 100%
Inhibition (HepG2): 14%

CC1CCN(c2nc(C(=O)Nc3ccc(F)cc3C(F)(F)F)c(C(C)C)s2)CC1.O=C(O)C(F)(F)F
Inhibition (Plasmodium falciparum [1]): 100%
Inhibition (Plasmodium falciparum [2]): 66%
Inhibition (HepG2): 5%

COc1ccc(-c2nc(NC(=O)CSc3ccccc3)sc2C)cc1
Inhibition (Plasmodium falciparum [1]): 94%
Inhibition (Plasmodium falciparum [2]): 31%
Inhibition (HepG2): 6%

CN(C)CC(=O)Nc1ccc(Nc2nccc(NCC(O)c3ccccc3)n2)cc1 (stereo not given)
Inhibition (Plasmodium falciparum [1]): 95%
Inhibition (Plasmodium falciparum [2]): 2%
Inhibition (HepG2): 0%

CCOC(=O)C1=C(C)N=c2sc(=Cc3cc(Cl)ccc3O)c(=O)n2C1c1cc(OC)c(OC)cc1Br (stereo not given)
Inhibition (Plasmodium falciparum [1]): 97%
Inhibition (Plasmodium falciparum [2]): 76%
Inhibition (HepG2): 6%

O=c1c(Br)ccccc1Br
Inhibition (Plasmodium falciparum [1]): 94%
Inhibition (Plasmodium falciparum [2]): 41%
Inhibition (HepG2): 98%

Cc1cccc2nc(-c3ccc(-c4cccc(CNCCCN5CCCC5=O)c4)cc3)[nH]c12.O=C(O)C(F)(F)F
Inhibition (Plasmodium falciparum [1]): 96%
Inhibition (Plasmodium falciparum [2]): 3%
Inhibition (HepG2): 6%

COc1cccc(CN2CCCN(Cc3cccc(NC(=O)c4ccc(-c5ccccc5)cc4)c3)CC2)c1.O=C(O)C(F)(F)F
Inhibition (Plasmodium falciparum [1]): 86%
Inhibition (Plasmodium falciparum [2]): 8%
Inhibition (HepG2): 35%

Cc1cc([N+](=O)[O-])ccc1NC(=O)Nc1cccc(C(F)(F)F)c1
Inhibition (Plasmodium falciparum [1]): 100%
Inhibition (Plasmodium falciparum [2]): 100%
Inhibition (HepG2): 15%

O=C(Nc1cccc(N2CCC(NCCCn3ccnc3)CC2)c1)c1cccc(C(F)(F)F)c1
Inhibition (Plasmodium falciparum [1]): 100%
Inhibition (Plasmodium falciparum [2]): 2%
Inhibition (HepG2): 8%

CCc1cc2c3c(N)nc(N)nc3ccc2n1CC
Inhibition (Plasmodium falciparum [1]): 93%
Inhibition (Plasmodium falciparum [2]): 0%
Inhibition (HepG2): 62%

O=C(Nc1ccc(CC(=O)N2CCc3cc(Cl)c(N4CCN(C/C=C/c5ccccc5)CC4)cc32)cc1)Nc1cccc([N+](=O)[O-])c1
Inhibition (Plasmodium falciparum [1]): 95%
Inhibition (Plasmodium falciparum [2]): 27%
Inhibition (HepG2): 0%

CCCCCN1CCC(NC(=O)c2ccc(C(=O)Nc3ccc(C(C)C)cc3)cc2)CC1.O=C(O)C(F)(F)F
Inhibition (Plasmodium falciparum [1]): 98%
Inhibition (Plasmodium falciparum [2]): 9%
Inhibition (HepG2): 41%

Cc1nc2cc(/C=C/C(=O)NC3CCC(CCN4CCc5ccc(C#N)cc5CC4)CC3)ccc2[nH]1.Cl (stereo not given)
Inhibition (Plasmodium falciparum [1]): 88%
Inhibition (Plasmodium falciparum [2]): 21%
Inhibition (HepG2): 7%

O=C(O)C(F)(F)F.c1cncc(CCNCc2cccc(-c3csc(-c4nc5ccccc5[nH]4)c3)c2)c1
Inhibition (Plasmodium falciparum [1]): 100%
Inhibition (Plasmodium falciparum [2]): 98%
Inhibition (HepG2): 26%

O=C(O)C(F)(F)F.c1ccc2c(c1)CN(CC1CCOCC1)CC1(CCN(Cc3c[nH]c4cnccc34)CC1)O2
Inhibition (Plasmodium falciparum [1]): 99%
Inhibition (Plasmodium falciparum [2]): 7%
Inhibition (HepG2): 21%

CC(C)C[C@@H](C(=O)N[C@H](C(=O)Nc1nccs1)C(C)(C)C)[C@H](CCC(F)(F)F)N(O)C=O
Inhibition (Plasmodium falciparum [1]): 97%
Inhibition (Plasmodium falciparum [2]): 71%
Inhibition (HepG2): 11%

CC(C)NCc1cccc(-c2ccc(NC(=O)c3cccc(C#N)c3)cc2)c1.O=C(O)C(F)(F)F
Inhibition (Plasmodium falciparum [1]): 100%
Inhibition (Plasmodium falciparum [2]): 95%
Inhibition (HepG2): 22%

CN(C)C(=O)c1ccc(CN(Cc2cccc(OC(C)(C)C)c2)Cc2ccc3c(c2)OCCO3)cc1
Inhibition (Plasmodium falciparum [1]): 96%
Inhibition (Plasmodium falciparum [2]): 96%
Inhibition (HepG2): 0%

CN1c2ccc([N+](=O)[O-])cc2C(C)(C)C12C=Cc1cc(Br)cc([N+](=O)[O-])c1O2 (stereo not given)
Inhibition (Plasmodium falciparum [1]): 100%
Inhibition (Plasmodium falciparum [2]): 99%
Inhibition (HepG2): 0%

Cl.N#Cc1cccc(/C=C/C(=O)NC2CCC(CCN3CCc4ccc(-c5cnccn5)cc4CC3)CC2)c1 (stereo not given)
Inhibition (Plasmodium falciparum [1]): 93%
Inhibition (Plasmodium falciparum [2]): 47%
Inhibition (HepG2): 22%

Cl.N#Cc1ccc(-c2ccc(C(=O)Nc3ccc4c(c3)CCN(C3CCC3)CC4)nc2)cc1
Inhibition (Plasmodium falciparum [1]): 99%
Inhibition (Plasmodium falciparum [2]): 63%
Inhibition (HepG2): 21%

CN1CCC(NC(=O)c2cc(Oc3ccc4c(c3)CCN4C(=O)Nc3cccc(C(F)(F)F)c3)ccn2)CC1.O=C(O)C(F)(F)F
Inhibition (Plasmodium falciparum [1]): 92%
Inhibition (Plasmodium falciparum [2]): 17%
Inhibition (HepG2): 16%

O=C(Nc1cccc(C(F)(F)F)c1)Nc1cc(F)c(F)cc1Cl
Inhibition (Plasmodium falciparum [1]): 83%
Inhibition (Plasmodium falciparum [2]): 98%
Inhibition (HepG2): 0%

CS(=O)(=O)Nc1ccc2[nH]cc(C3CCN(CC(O)C4CCN(C(=O)/C=C/c5ccc(Cl)c(Cl)c5)CC4)CC3)c2c1.O=C(O)C(F)(F)F (stereo not given)
Inhibition (Plasmodium falciparum [1]): 100%
Inhibition (Plasmodium falciparum [2]): 0%
Inhibition (HepG2): 28%

COc1ccccc1CCNC(=O)c1cc(Br)cc(N2CCN(c3ccncc3)CC2)c1.O=C(O)C(F)(F)F
Inhibition (Plasmodium falciparum [1]): 84%
Inhibition (Plasmodium falciparum [2]): 32%
Inhibition (HepG2): 38%

COc1cccc(-c2cc(C(=O)Nc3cc(Oc4ccc(O)cc4)cc([N+](=O)[O-])c3)on2)c1
Inhibition (Plasmodium falciparum [1]): 89%
Inhibition (Plasmodium falciparum [2]): 30%
Inhibition (HepG2): 16%

O=C(Nc1ccc(C(F)(F)F)cc1)NC1CCN(CCCCCNC(=O)C2CC2c2ccc(Cl)c(Cl)c2)CC1 (stereo not given)
Inhibition (Plasmodium falciparum [1]): 100%
Inhibition (Plasmodium falciparum [2]): 45%
Inhibition (HepG2): 41%
